Assay outcomes (PubChem BioAssay)
TDP1 cell CPT = growth inhibition of DT40 Tdp1-/-;hTDP1 cells with camptothecin (screen for TDP1 inhibitors) | chicken DT40 Tdp1-/-;hTDP1 cells + 20 nM CPT, ATP luminescence, 48 h | Potency, µM (titrated, usually from 46.2 µM), usual class: inhibitors | 12% of 420,000 active | AID 686979; also: nearly all actives have a fitted effect of over 55% in size
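Chicken DT40 Tdp1-/- cells stably complemented with human TDP1 were seeded at 400 cells/well in medium containing 20 nM camptothecin, exposed to pin-transferred compounds, and grown at 37 °C for at least 48 hr. Viability was read as ATP luminescence.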
TDP1 cell noCPT = qHTS for Inhibitors of human tyrosyl-DNA phosphodiesterase 1 (TDP1): qHTS in cells in absence of CPT. 15% of 420,000 active. Potency, µM (top dose mostly 46.2 µM), hits mostly inhibitors. DT40 Tdp1-/- hTDP1 cells, no CPT, ATP luminescence, 48 h. AID 686978, 2013; also: nearly all actives have a fitted effect of over 55% in size
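Luminescent ATP content (CellTiter-Glo) served as the growth readout. Knockout chicken DT40 cells expressing human TDP1 were exposed to compounds without camptothecin for a minimum 48 hr at 37 °C.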
IL-1B inflam inh = blocks inflammasome-driven IL-1 beta release | THP-1 LPS/ATP IL-1B secretion, AlphaLISA, 16 h; active compounds read low | activity change, % at 57.5 µM | 4.7% of 360,000 active | AID 743279; in the data active = activity change below about -50%; inconclusive = mostly about -30% to -49%
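Secreted IL-1B measured by AlphaLISA bead assay after 16 h compound exposure of THP-1 cells; compounds (final up to 57.5 uM) added 1 h before LPS (250 ng/mL) and ATP (1.25 mM) stimulation; lower signal means less secretion.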
LDHA inh = blocks human lactate dehydrogenase A; activity change, % (values are at about 110 or 230 µM); purified LDHA, NADH/diaphorase-resazurin fluorescence; active compounds read low; 0.15% of 480,000 active; P00338; AID 1347041; in the data active = activity change below about -30%; inconclusive = mostly about -25% to -30%
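LDH5 2 nM; NADH 0.06 mM, pyruvate 0.2 mM; 200 mM Tris pH 7.4, EDTA, Tween-20; 5 min RT. Detection: diaphorase 0.133 mg/mL + resazurin 37 µM, fluorescence ex540/em590 at 0 and 20 min; normalized to enzyme-free and DMSO wells.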
Of the large screens only hits and unclear results are named; the others gave an inactive call. Only some compounds are listed: those with a hit (about 18% of all), similar ones and a draw of the others. Unless noted, calls follow the shape of the dose curve; as a rule, active = well fitted inhibition curve with a large enough effect; inconclusive = small, poorly fitted or top-dose-only effect; inactive = flat fitted curve, though single readings scatter.

C[C@H](CO)N1C[C@H](C)[C@@H](CN(C)S(C)(=O)=O)Oc2c(NC(=O)Nc3ccc(C(F)(F)F)cc3)cccc2C1=O	TDP1 cell CPT 23µM, TDP1 cell noCPT inconclusive
Cc1ccc(S(=O)(=O)Nc2cccc3c2O[C@@H](CN(C)C(=O)Nc2ccc4c(c2)OCO4)[C@H](C)CN([C@@H](C)CO)C3=O)cc1	TDP1 cell CPT inconclusive, TDP1 cell noCPT inconclusive
CC(C)NC(=O)Nc1cccc2c1O[C@H](CN(C)S(C)(=O)=O)[C@@H](C)CN([C@H](C)CO)C2=O	none
Cc1ccc(S(=O)(=O)Nc2cccc3c2O[C@H](CN(C)C(=O)Nc2ccc(C(F)(F)F)cc2)[C@@H](C)CN([C@H](C)CO)C3=O)cc1	TDP1 cell CPT 16µM, TDP1 cell noCPT inconclusive
COc1ccc(S(=O)(=O)Nc2cccc3c2O[C@H](CN(C)C(=O)NC(C)C)[C@@H](C)CN([C@H](C)CO)C3=O)cc1	none
C[C@H](CO)N1C[C@H](C)[C@@H](CN(C)Cc2ccccc2)Oc2c(NC(=O)C3CCCCC3)cccc2C1=O	TDP1 cell CPT inconclusive, TDP1 cell noCPT inconclusive, IL-1B inflam inh -72
C[C@H](CO)N1C[C@H](C)[C@@H](CN(C)Cc2ccc(-c3ccccc3)cc2)Oc2c(NS(=O)(=O)c3cccs3)cccc2C1=O	TDP1 cell CPT 18µM, TDP1 cell noCPT inconclusive, IL-1B inflam inh inconclusive
COc1ccc(NC(=O)N(C)C[C@H]2Oc3c(NC(=O)NC(C)C)cccc3C(=O)N([C@H](C)CO)C[C@@H]2C)cc1	none
C[C@H](CO)N1C[C@H](C)[C@@H](CN(C)S(=O)(=O)c2ccccc2)Oc2c(NC(=O)Nc3ccc(C(F)(F)F)cc3)cccc2C1=O	TDP1 cell CPT inconclusive, TDP1 cell noCPT 16µM, IL-1B inflam inh inconclusive
CCCc1ccc(S(=O)(=O)N2CCN(Cc3nc4ccccc4o3)CC2)cc1	none (no result: TDP1 cell CPT, TDP1 cell noCPT, IL-1B inflam inh)
C[C@H](CO)N1C[C@H](C)[C@@H](CN(C)C(=O)Nc2ccc(C(F)(F)F)cc2)Oc2c(NC(=O)Nc3ccc(C(F)(F)F)cc3)cccc2C1=O	TDP1 cell CPT 9.2µM, TDP1 cell noCPT 7.3µM
COc1ccc(S(=O)(=O)N(C)C[C@H]2Oc3c(NC(=O)C4CCCCC4)cccc3C(=O)N([C@H](C)CO)C[C@@H]2C)cc1	TDP1 cell CPT inconclusive, TDP1 cell noCPT 23µM
COc1ccc(S(=O)(=O)Nc2cccc3c2O[C@H](CN(C)Cc2ccc(Cl)c(Cl)c2)[C@@H](C)CN([C@H](C)CO)C3=O)cc1	TDP1 cell CPT 21µM, TDP1 cell noCPT 18µM, IL-1B inflam inh -56
C[C@H](CO)N1C[C@H](C)[C@@H](CN(C)Cc2ccc(C(=O)O)cc2)Oc2c(NC(=O)C3CC3)cccc2C1=O	none
COc1ccc(NC(=O)Nc2cccc3c2O[C@H](CN(C)C(=O)Nc2ccc(C(F)(F)F)cc2)[C@@H](C)CN([C@H](C)CO)C3=O)cc1	TDP1 cell CPT 26µM, TDP1 cell noCPT 16µM
C[C@@H]1CN([C@H](C)CO)C(=O)c2cc(NC(=O)Nc3ccc(C(F)(F)F)cc3)ccc2O[C@H]1CN(C)S(=O)(=O)c1ccccc1	TDP1 cell CPT inconclusive, TDP1 cell noCPT inconclusive, IL-1B inflam inh inconclusive
C[C@H](CO)N1C[C@H](C)[C@@H](CN(C)Cc2ccc3c(c2)OCO3)Oc2c(NC(=O)Cc3ccccc3)cccc2C1=O	TDP1 cell CPT 23µM, TDP1 cell noCPT 21µM
Cc1ccc(S(=O)(=O)Nc2cccc3c2O[C@H](CN(C)C(=O)Nc2cccc4ccccc24)[C@H](C)CN([C@H](C)CO)C3=O)cc1	TDP1 cell CPT 21µM, TDP1 cell noCPT 21µM, IL-1B inflam inh inconclusive
CSc1nc2ccccc2c(=O)n1CC(=O)c1cc(C)c(C)cc1C	none (no result: TDP1 cell CPT, TDP1 cell noCPT, IL-1B inflam inh)
C[C@H]1CN([C@@H](C)CO)C(=O)c2cccc(NC(=O)Nc3ccc(C(F)(F)F)cc3)c2O[C@@H]1CN(C)C(=O)Nc1ccc(F)cc1	TDP1 cell CPT 5.2µM, TDP1 cell noCPT 5.8µM
Cc1ccc2c(=O)cc(C(=O)NCC(c3cccs3)N3CCCCCC3)oc2c1C (stereo unspecified)	none (no result: TDP1 cell CPT, TDP1 cell noCPT, IL-1B inflam inh)
